From PubChem
The list is not random: actives were taken first. Their share in the collection is about 9.4%.
ELG1 DNA repair: inhibitors of ELG1-dependent DNA repair in HEK293T cells | HEK293T ELG1-luciferase reporter, luminescence, 16 h; DNA damage induced by 5-fluorouridine | Potency, µM (series often up to 46.1 µM), inactives show at the highest dose activity change, negative = inhibition, hits mostly inhibitors | hit rate 2.3% among 330,000 | AID 504467; also: % is scaled to controls: 0 for no effect and ±100 for the full control effect; nearly all actives have a fitted effect of over 55% in size
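HEK293T cells expressing luciferase-tagged ELG1 (2,000/well) received 5-Fluorouridine plus compound or DMSO for 16 hr at 37 °C. Luciferase was read by ONE-Glo luminescence after 30 min at room temperature.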
ELG1 genotox: induces genotoxicity in HEK293T cells with luciferase-tagged ELG1 | HEK293T ELG1-luciferase reporter, luminescence, 16 h | Potency, µM (doses to about 46 µM), for the others: at the highest dose activity change, positive = activation, actives largely listed as activators | hit rate 1.3% among 330,000 | AID 504466; also: % of control where 0% means no effect; nearly all actives have a fitted effect of over 60% in size
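Genotoxic stress is detected as increased luminescence from luciferase-tagged ELG1 in HEK293T cells, measured with ONE-Glo after a 16 hr treatment at 37 °C.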
FLuc counter: inhibits or activates purified firefly luciferase, miR-21 counter-screen. P08659. purified FLuc, Km substrates, luminescence inhibition. Potency, µM (doses to about 57.5 µM), for the others: at the top dose activity change, negative = inhibition, hits mostly inhibitors. hit rate 6.9% among 360,000;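 also: plate controls were vehicle for no effect and reference inhibitor for full effect; nearly all actives have a fitted effect of over 55% in size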
Target sequence (P08659 whole entry, looked up): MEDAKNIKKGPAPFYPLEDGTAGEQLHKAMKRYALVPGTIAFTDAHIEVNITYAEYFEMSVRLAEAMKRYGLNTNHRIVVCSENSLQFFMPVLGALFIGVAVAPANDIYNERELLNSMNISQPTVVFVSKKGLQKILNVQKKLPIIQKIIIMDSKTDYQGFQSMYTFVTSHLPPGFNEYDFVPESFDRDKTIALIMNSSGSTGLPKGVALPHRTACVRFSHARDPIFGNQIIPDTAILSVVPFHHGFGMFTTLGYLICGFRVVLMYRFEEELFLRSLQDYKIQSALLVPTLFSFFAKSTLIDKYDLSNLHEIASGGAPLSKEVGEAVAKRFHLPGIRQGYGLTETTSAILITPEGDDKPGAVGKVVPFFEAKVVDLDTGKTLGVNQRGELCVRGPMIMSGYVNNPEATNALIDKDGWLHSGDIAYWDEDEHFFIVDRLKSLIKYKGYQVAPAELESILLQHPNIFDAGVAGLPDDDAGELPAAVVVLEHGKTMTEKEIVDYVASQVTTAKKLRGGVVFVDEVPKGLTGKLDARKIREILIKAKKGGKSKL
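Biochemical qHTS of compounds, final roughly 60 µM downward over six points, against 10 nM purified firefly luciferase using Km concentrations of substrates (10 uM D-luciferin, 10 uM ATP) in Tris acetate pH 7.5 buffer; luminescence output.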
NPC1 promoter act: NPC1 promoter activation; Huh7 NPC1 promoter luciferase reporter, 24 h; Potency, µM (titrated, usually from 9.22 µM), without a hit: top-dose activation, actives largely listed as activators; hit rate 2.4% among 320,000; also: % of control where 0% means no effect; nearly all actives have a fitted effect of over 60% in size
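In 1536-well qHTS, Huh7 cells harboring an NPC1 promoter–luciferase construct received compound for 24 h; activation was quantified by luminescence following luciferase reagent addition.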
Rab9 promoter act: Rab9 promoter activation. Potency, µM (top dose mostly 9.22 µM), inactives show at the highest dose activation, negative = inhibition, actives largely listed as activators. AID 485297. hit rate 2.8% among 320,000. Huh7 Rab9 promoter-luciferase reporter, luminescence, 24 h; also: % of control where 0% means no effect; nearly all actives have a fitted effect of over 60% in size
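Luminescence read-out: Huh7 cells stably expressing Rab9-luciferase, treated 24 h with compound at 37 °C, then lysed with luciferase reagent for 10 min at ambient before reading.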
SMN2 splice enh: increases expression of the SMN2 splice variant | HEK293 SMN2-luciferase splicing reporter, luminescence, 30-36 h | Potency, µM (highest dose often 46.1 µM), for the others: at the top dose activity change, positive = activation, hits mostly activators | hit rate 2.8% among 210,000; also: % of control where 0% means no effect; nearly all actives have a fitted effect of over 55% in size
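HEK293 cells carry an SMN2 […]–luciferase reporter in which exon 7 inclusion puts luciferase in frame. Cells were plated 10-12 h before compound addition, then incubated 30-36 h at 37C. ONE-Glo luminescence was read; sodium butyrate at 4.5 mM final served as control.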
Active calls of the source: *; [ ] = remark or other dose. Calls follow the shape of the dose curve; as a rule, active = well fitted curve in the direction sought with a large enough effect; inconclusive = small, poorly fitted or top-dose-only effect, or another doubt; inactive = no such curve, though single readings can be large; an effect the other way counts as inactive or inconclusive. Potency is read from the fitted curve at half-maximal effect.

What do the screens show for `COc1ccc(C(=O)N2CCN(C(=O)COc3ccc(C)cc3)CC2)cc1OC`?
FLuc counter: 15µM*; SMN2 splice enh: -13%

What do the screens show for `CCc1ccc(C(=O)CSc2nnc(C3CC3)n2C2CC2)cc1`?
ELG1 DNA repair: inconclusive; ELG1 genotox: 12%; NPC1 promoter act: 16%; Rab9 promoter act: 26%

Results for O=C(Cc1ccc(Br)cc1)Nc1nc2ccccc2[nH]1 ?
ELG1 DNA repair: 5%; ELG1 genotox: 7%; FLuc counter: -14%; NPC1 promoter act: 13%; Rab9 promoter act: 3%

What do the screens show for `O=c1ccnc(S/C=C/c2ccccc2)[nH]1`?
ELG1 DNA repair: inconclusive; ELG1 genotox: 13%; FLuc counter: 19µM*; NPC1 promoter act: inconclusive; Rab9 promoter act: 16%; SMN2 splice enh: 16%

How did O=C(N/N=C/c1ccc[nH]1)c1sc2ccccc2c1Cl do in these assays?
ELG1 DNA repair: inconclusive; ELG1 genotox: 17%; FLuc counter: 7.6µM*; NPC1 promoter act: -8%; Rab9 promoter act: -8%; SMN2 splice enh: -24%

What do the screens show for `CCCC1=Nc2cc(C(=O)NC3CCCCC3)ccc2Sc2ccc(C)cc21`?
FLuc counter: -11%

What do the screens show for `O=C(N/N=C/C(Cl)=C\c1ccccc1)c1ccco1`?
ELG1 DNA repair: inconclusive; ELG1 genotox: inconclusive; FLuc counter: 4.8µM*; NPC1 promoter act: 2.5µM*; Rab9 promoter act: 2.5µM*

What do the screens show for `COc1ccc2c(c1)-c1nc(/N=C/c3cccc(OC)c3O)sc1CC2`?
ELG1 DNA repair: -3%; ELG1 genotox: -2%; FLuc counter: inconclusive; NPC1 promoter act: -1%; Rab9 promoter act: 2%; SMN2 splice enh: 2%[1.84 µM]

Results for COc1ccc(NC(=O)c2ccc(CNS(=O)(=O)c3ccc4c(c3)C(C)(C)C(=O)N4C)cc2)cc1 ?
FLuc counter: 0%

What do the screens show for `Cc1ccccc1-c1cc(=O)c2ccccc2o1`?
ELG1 DNA repair: 26%; ELG1 genotox: 7%

How did COc1cccc(-c2cc(C(=O)NCc3ccccc3)[nH]n2)c1 do in these assays?
FLuc counter: 21µM*

Results for COc1cccc(CN2CCSCC2)c1 ?
ELG1 DNA repair: 0%; ELG1 genotox: 0%; FLuc counter: 5%; NPC1 promoter act: -4%; Rab9 promoter act: -2%; SMN2 splice enh: 0%

How did CCCCC(=O)Nc1cc(-c2nc3cccnc3s2)ccc1C do in these assays?
FLuc counter: -10%

How did Clc1cccc(-n2ncc3c(N4CCCCC4)ncnc32)c1 do in these assays?
FLuc counter: 0.43µM*

Results for CN1CCN(/N=C/c2ccc(Cl)c(Cl)c2)CC1 ?
ELG1 DNA repair: inconclusive; ELG1 genotox: inconclusive; FLuc counter: 19µM*; NPC1 promoter act: inconclusive; Rab9 promoter act: inconclusive; SMN2 splice enh: 13µM*

What do the screens show for `CCN(CC)C(=O)c1cc(-c2ccc(Br)cc2)on1`?
ELG1 DNA repair: inconclusive; ELG1 genotox: inconclusive; FLuc counter: 9.5µM*; NPC1 promoter act: 2µM*; Rab9 promoter act: 3.2µM*; SMN2 splice enh: inconclusive

How did C(=N\c1nc2ccccc2n1CCN1CCCCC1)/c1cccs1 do in these assays?
ELG1 DNA repair: -25%; ELG1 genotox: 4%; FLuc counter: 5%; NPC1 promoter act: -3%; Rab9 promoter act: -6%; SMN2 splice enh: -12%

Results for COc1ccc(C(=O)/C=C/c2cn(CC(O)CN3CCCCCC3)c3ccccc23)cc1OC (centres undefined) ?
FLuc counter: inconclusive; SMN2 splice enh: -1%

What do the screens show for `CCN(C[C@H]1N[C@@](CC)(C(=O)OC)[C@H]2C(=O)N(Cc3ccccc3)C(=O)[C@@H]12)C(=O)c1ccccc1`?
ELG1 DNA repair: 21µM*; ELG1 genotox: -8%

How did c1ccc(-c2n[nH]c(-c3ccccc3)c2-c2nc3ccccc3[nH]2)cc1 do in these assays?
ELG1 DNA repair: 17%; ELG1 genotox: -4%; FLuc counter: -2%; NPC1 promoter act: -7%; Rab9 promoter act: -6%; SMN2 splice enh: -17%

How did Cc1cccc(Nc2nnc(-n3nc(C)cc3C)c3ccccc23)c1 do in these assays?
FLuc counter: inconclusive; SMN2 splice enh: 137%

What do the screens show for `CN(Cc1cccnc1)C(=O)c1cc(COc2ccc3c(c2)CCCC3)on1`?
ELG1 DNA repair: inconclusive; ELG1 genotox: inconclusive; FLuc counter: 11µM*; NPC1 promoter act: 1.3µM*; Rab9 promoter act: inconclusive

What do the screens show for `Cc1sc2ncnc(N3CCC(C(=O)NNC(=O)COc4cccc(C(F)(F)F)c4)CC3)c2c1C`?
ELG1 DNA repair: inconclusive; ELG1 genotox: -5%; FLuc counter: 2%; NPC1 promoter act: -13%; Rab9 promoter act: -6%

How did COc1cc(/C=N/NC(=O)c2ccc(C)nc2)cc([N+](=O)[O-])c1O do in these assays?
ELG1 DNA repair: -14%; ELG1 genotox: -2%; FLuc counter: 21µM*; NPC1 promoter act: 0%; Rab9 promoter act: 2%; SMN2 splice enh: 2%

What do the screens show for `CCN(CC(=O)Nc1ccccc1OC)Cc1csc(CC(=O)Nc2ccc(C)cc2)n1`?
ELG1 DNA repair: 9.2µM*; ELG1 genotox: -3%

Results for Cn1nnc2c(N3CCN(c4cccc(Cl)c4)CC3)ncnc21 ?
FLuc counter: 2%

Results for CCOC(=O)c1csc(-c2sccc2Br)n1 ?
ELG1 DNA repair: inconclusive; ELG1 genotox: 5.2µM*; FLuc counter: 1.9µM*; NPC1 promoter act: 2.5µM*; Rab9 promoter act: 3.2µM*

How did C[C@H]1O[C@@H](O[C@H]2[C@@H](O)C[C@H](O[C@H]3[C@@H](O)C[C@H](O[C@H]4CC[C@@]5(C)[C@H](CC[C@@H]6[C@@H]5C[C@@H](O)[C@]5(C)[C@@H](C7=CC(=O)OC7)CC[C@]65O)C4)O[C@@H]3C)O[C@@H]2C)C[C@H](O)[C@@H]1O do in these assays?
ELG1 DNA repair: 0.16µM*; ELG1 genotox: -16%; FLuc counter: 2%; NPC1 promoter act: -50%; Rab9 promoter act: -66%

Results for CC(=O)N(c1nnc(-c2cccc(C)c2)s1)C1CCCC1 ?
ELG1 DNA repair: inconclusive; ELG1 genotox: 23%; FLuc counter: 24µM*; NPC1 promoter act: inconclusive; Rab9 promoter act: inconclusive

How did CCCOc1ccc(C(=O)CCNc2cccc(Cl)c2)cc1 do in these assays?
ELG1 DNA repair: 6%; ELG1 genotox: 10%; FLuc counter: -10%; NPC1 promoter act: 17%; Rab9 promoter act: 25%; SMN2 splice enh: -16%
